This is a sample that favours compounds with a hit; in the whole collection about 0.77% have one here.
PKM2 act = PKM2 (human) enzyme activation; P14618; purified PKM2, Kinase-Glo ATP luminescence, activation; response scale: 0% is enzyme alone, no compound; Potency, µM (titrated, usually from 57.5 µM), for inactives: top-dose activation, hits mostly activators; 260,000 tested, 0.34% active; further: potency means the concentration at half of the fitted maximal effect; on the % scale 0 is the no-effect control and ±100 the full control effect; nearly all actives have a fitted effect of over 55% in size
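ATP formation by purified human PK-M2, quantified via coupled luciferase luminescence after 1 h at room temperature with 0.1 mM ADP and 0.5 mM PEP final.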
Vif-A3F inh = blocks the Vif interaction with APOBEC3F | HeLa A3F-eYFP + Vif (tagged APOBEC3F with the HIV-1 protein that degrades it), YFP fluorescence increase | Potency, µM (highest dose often 46.1 µM), without a hit: at the top dose activity, negative = active | 390,000 tested, 0.2% active | AID 602313; further: potency means the concentration at half of the fitted maximal effect; % of control where 0% means no effect; nearly all actives have a fitted effect of over 65% in size
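Fluorescence increase (Ex 488/Em 500-530) after overnight compound treatment at 37 deg C flags inhibition of Vif-driven A3F-eYFP loss in stable HeLa A3F-eYFP/Vif cells seeded overnight beforehand.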
Vif-A3G inh = blocks the Vif interaction with human APOBEC3G. Q9HC16. HeLa A3G-eYFP + Vif (tagged APOBEC3G with the HIV-1 protein that degrades it), YFP fluorescence, overnight. Potency, µM (doses to about 46.1 µM), without a hit: top-dose activity, negative = active, actives largely listed as inhibitors. 410,000 tested, 0.076% active; further: potency means the concentration at half of the fitted maximal effect; on the % scale 0 is the no-effect control and ±100 the full control effect; nearly all actives have a fitted effect of over 60% in size
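HeLa cells stably expressing Vif and C-terminally eYFP-tagged A3G, seeded overnight at 37 deg C, then exposed to compound by pintool overnight at 37 deg C. Rise in yellow fluorescence (Ex 488/Em 500-530, Acumen) marks blocked Vif-driven A3G degradation.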
GCN5L2 inh-1 = blocks human GCN5L2 histone acetyltransferase. Q92830. GCN5L2 HAT assay, ThioGlo1 CoA-SH fluorescence. Potency, µM (series often up to 58.9 µM), without a hit: top-dose activity change, negative = inhibition, actives largely listed as inhibitors. 390,000 tested, 0.21% active. AID 504327; further: potency means the concentration at half of the fitted maximal effect; on the % scale 0 is the no-effect control and ±100 the full control effect
Target sequence (Q92830 whole entry, looked up): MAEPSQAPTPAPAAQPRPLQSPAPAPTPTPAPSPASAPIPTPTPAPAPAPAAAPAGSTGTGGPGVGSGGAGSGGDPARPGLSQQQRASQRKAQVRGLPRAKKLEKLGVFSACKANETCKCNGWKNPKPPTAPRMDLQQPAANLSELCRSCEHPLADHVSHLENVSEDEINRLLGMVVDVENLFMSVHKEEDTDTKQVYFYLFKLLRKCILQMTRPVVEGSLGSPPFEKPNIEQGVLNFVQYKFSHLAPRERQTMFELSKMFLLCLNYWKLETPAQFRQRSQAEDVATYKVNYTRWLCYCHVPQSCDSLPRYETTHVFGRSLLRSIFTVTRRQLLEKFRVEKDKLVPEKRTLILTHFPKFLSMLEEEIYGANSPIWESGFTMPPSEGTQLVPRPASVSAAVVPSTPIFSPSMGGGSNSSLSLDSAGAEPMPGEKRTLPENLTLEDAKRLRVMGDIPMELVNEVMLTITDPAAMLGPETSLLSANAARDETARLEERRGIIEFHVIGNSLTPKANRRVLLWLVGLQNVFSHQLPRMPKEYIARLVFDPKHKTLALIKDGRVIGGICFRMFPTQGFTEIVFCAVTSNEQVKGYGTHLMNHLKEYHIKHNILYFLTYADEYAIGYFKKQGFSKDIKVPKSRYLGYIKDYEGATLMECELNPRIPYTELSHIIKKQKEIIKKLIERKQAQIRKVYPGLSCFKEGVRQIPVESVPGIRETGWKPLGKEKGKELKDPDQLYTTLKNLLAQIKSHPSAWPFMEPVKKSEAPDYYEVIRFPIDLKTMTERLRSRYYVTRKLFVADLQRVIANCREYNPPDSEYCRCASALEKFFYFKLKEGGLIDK
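Titration-based screen in which CoA formation is detected via maleimide probe ThioGlo1 (50uM) turning fluorescent on thiol reaction; substrates H3(1-25) 75uM and acetyl-CoA 70uM, GCN5L2 20nM, 20 min incubation at room temperature.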
IL2 activator = IL-2 activation; IL-2 activation reporter assay, cell-based qHTS; stimulated with anti-CD3/CD4/CD28 beads; in transgenic mouse T cells; activation, % (series mostly up to about 46 µM); 360,000 tested, 0.065% active; in the data active means activation above about 50%; inconclusive means mostly about 30% to 49%; further: 0% is about no effect
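Unstimulated transgenic mouse T cells, 750 per well, received compound and, after 60 minutes, anti-CD3/anti-CD4 bead plus anti-CD28 stimulation. EGFP and DsRed were quantified after 18 hours.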
GoLoco inh red = RGS12 GoLoco-Gai1 interaction inhibition | P63096 | Potency, µM (series often up to 61.6 µM), without a hit: top-dose activity, negative = inhibition, usual class: inhibitors | Gai1:RGS12 GoLoco peptide FP, rhodamine, 10 min | 230,000 tested, 0.44% active; active means well fitted inhibition curve with a large enough effect, not every such curve was filed as active; inactive means no such curve, though single readings can be large or run the other way; further: potency means the concentration at half of the fitted maximal effect; on the % scale 0 is the no-effect control and ±100 the full control effect; nearly all actives have a fitted effect of over 30% in size
GCN5L2 inh-2 = confirmation of human GCN5L2 histone acetyltransferase inhibitors; AID 588347; shares compounds with GCN5L2 inh-1; 140 tested, 70% active; GCN5L2 HAT, ThioGlo1 CoA fluorescence, 20 min; Potency, µM, usual class: inhibitors
Numbers without * were called inactive; u = inconclusive; x = no result shown; [ ] = dose if it differs, or a comment. Unless noted, the call rests on the fitted dose curve; in most records, active means well fitted curve in the direction sought with a large enough effect; inconclusive means small, poorly fitted or top-dose-only effect, or another doubt; inactive means no such curve, though single readings can be large; an effect the other way counts as inactive or inconclusive.

SMILES	PKM2 act	Vif-A3F inh	Vif-A3G inh	GCN5L2 inh-1	IL2 activator	GoLoco inh red	GCN5L2 inh-2
C=C(C)c1cccc(C(C)(C)NC(=O)NC(c2ccccc2)c2ccc(OC)cc2)c1 (centres undefined)	-4%	7%	2%	-4%	-4	-1%	x
CCOc1ccc(-n2c(C)cc(/C=C3/C(=N)N4C(=NC3=O)SN=C4S(C)(=O)=O)c2C)cc1	-8%	-32%	0%	32µM*	1	22%	u
O=c1c2ccccc2sn1-c1cc(S(=O)(=O)N2CCOCC2)ccc1N1CCOCC1	-38%	7%	u	1.6µM*	-3	3.5µM*	4.1*
O=C1c2cccc(O)c2C(=O)c2c(O[C@@H]3O[C@H](CO)[C@@H](O)[C@H](O)[C@@H]3O)cccc21	x	x	x	x	x	-10%[14.2 µM]	x
COc1ccnc(Oc2ccc(C)cc2)c1C#N	-9%	3%	0%	-4%	0	8%	x
CCCNC(=O)c1ccc2c(=O)c(O)c(-c3ccsc3)[nH]c2c1	1%	-6%	u	32µM*	0	5%	16*
O=C(OCCN1C(=O)c2cccc3c(N4CCOCC4)ccc(c23)C1=O)c1cccc(Cl)c1	3%	u	u	u	7	38%	u
CC1(C)CC(=O)C(C(c2cc([N+](=O)[O-])ccc2Cl)C2C(=O)CC(C)(C)CC2=O)C(=O)C1	x	-1%	u	x	0	x	x
CC(C)NC(=O)c1sc2nc(-c3cccs3)cc(-c3cccs3)c2c1N	0%	u	-7%	2%	6	12%	x
O=C(Nc1ccc(-c2nc3ccccc3s2)c(O)c1)C1=COCCO1	2%	u	-1%	25µM*	2	26%	23*
Cc1ccccc1C(=O)Nc1c(C(=O)N2CCCC2)cnn1-c1ccccc1	-5%	-5%	-7%	-1%	-1	3%	x
CCOC(=O)C1CCN(S(=O)(=O)c2ccc3c4c(cccc24)C(=O)N3CC)CC1	x	-12%	2%	u	-1	x	u
C=CCOC(=O)c1cc(-c2ccc(/C=C3\C(=O)NC(=O)C(C#N)=C3C)o2)ccc1Cl	3%	-4%	0%	25µM*	1	25%	5.1*
N#CC(C#N)=C1C=CC=CN1/C(=C\c1ccco1)C(=O)c1ccc(Br)cc1	24%	u	-23%	7%	-1	6%	x
O=C(CSc1nc2ccccc2s1)Nc1cc(C(=O)O)cc(C(=O)O)c1	-4%	2%	1%	20µM*	4	23%	u
CCCc1ccc(S(=O)(=O)N2CCN(C(=O)CN3C(=O)NC(C)(C4CC4)C3=O)CC2)cc1 (centres undefined)	x	-8%	-1%	x	1	x	x
COc1cc(/C=C(/C#N)c2nc3ccccc3[nH]2)ccc1OCC(=O)Nc1ccccc1C(C)C	3%	10µM*	-14%	u	-4	13%	u
Cc1ccc(N2C(=O)[C@@H]3[C@H](C2=O)[C@H]2C=CC=NN2[C@@H]3C(=O)Nc2ccccc2)cc1	u	12%	-5%	-11%	1	17%	x
CC(C)OC(=O)CN1C(=O)S/C(=C/c2ccc(N3CCCCC3)o2)C1=O	18%	u	u	-6%	5	93%	x
COc1ccc(C(=O)NCCc2cn3ccccc3n2)cc1	-2%	-11%	1%	2%	5	-1%	x
CC(C)c1ccc(C(C(=O)NC2CCCC2)N(C(=O)CNC(=O)c2ccco2)c2cccnc2)cc1 (centres undefined)	3%	-8%	1%	-6%	0	8%	x
Cc1ccc(N=Cc2cccc(O)c2O)c(C)c1	13µM*	x	-16%	-20%	x	2%	x
CC1CCCC(NC(=O)COC(=O)[C@@H](NC(=O)c2ccc(F)cc2)C(C)C)C1C (some centres undefined)	x	6%	1%	1%	-1	x	x
OC(c1ccccc1)(c1nc(-c2ccc3c(c2)OCO3)cs1)C(F)(F)F (centres undefined)	x	x	-27%	x	0	x	x
COCCN(C(=O)COC(=O)c1cc2c(s1)CCC2)c1c(N)n(Cc2ccccc2)c(=O)[nH]c1=O	x	8%	0%	u	1	x	11*
SMILES	PKM2 act	Vif-A3F inh	Vif-A3G inh	GCN5L2 inh-1	IL2 activator	GoLoco inh red	GCN5L2 inh-2
COc1cc(/C=C2/SC(=S)N(Cc3ccccc3)C2=O)ccc1O	14%[11.5 µM]	u	u	-17%	-4	x	x
O=c1c2ccccc2sn1-c1cc(S(=O)(=O)N2CCOCC2)ccc1N1CCCCC1	x	x	4%	x	x	x	x
COc1ccccc1-n1cnnc1SCC(=O)N1CCN(C(=O)c2ccco2)CC1	2%	8%	2%	-2%	0	2%	x
O=C1ON=C(c2ccc(Cl)cc2)/C1=C/c1ccc(O)cc1	u	u	-9%	u	-1	-3%	26*
O=C1C=CC(=O)C(C2=C3C(=O)N(CCc4ccccc4)CC(=O)N3CCC2)=C1	-36%	3%	u	14µM*	-5	-37%	18*
CCC(C)Sc1ccc(-c2nc3ccc(C)cn3c2NC2CCCCC2)cc1 (centres undefined)	x	-7%	-2%	20µM*	0	x	u
Cc1cc(/C=C2/C(=N)N3C(=NC2=O)SN=C3S(C)(=O)=O)c(C)n1-c1ccc(F)cc1	-8%	u	1%	-22%	1	0%	x
COc1cccc(C2=NO[C@@H]3C(=O)N(c4ccc5c(c4)OCCO5)C(=O)[C@H]23)c1OC	-12%	-8%	-2%	-2%	-1	0%	x
COc1ccc(CC(=O)n2[nH]c(=O)ccc2=O)cc1OC	8.9µM*	6%	-5%	u	-1	-30%	36*
CC(C)c1nc(-c2ccc([N+](=O)[O-])cc2)cs1	-5%	0%	-2%	-4%	1	9%	x
Cc1c(C(=O)OCC(O)=C(C#N)c2nc3ccccc3[nH]2)oc2ccc(Br)cc12	x	u	-2%	x	-1	x	x
O=C(NCc1ccccc1)c1cc(-c2cccs2)on1	-6%	-1%	-1%	2.5µM*	-1	-9%	x
COc1ccc(Cn2nc(C(=O)O)c3ccccc3c2=O)cc1F	x	-11%	1%	-2%	-1	x	x
O=c1c2ccccc2sn1-c1cc(S(=O)(=O)N2CCOCC2)ccc1N1CCCC1	-99%	0%	1%	8.9µM*	-5	-70%	5.8*
Cc1c(N=Cc2ccco2)c(=O)n(-c2ccccc2)n1C	-8%	0%	0%	-7%	-1	7%	x
CCOc1cc(C(=O)OCC(=O)Nc2cccc(S(=O)(=O)NC3=NCCCCC3)c2)cc(OCC)c1OCC	x	2%	1%	-8%	-3	x	x

Screens deposited in PubChem BioAssay by National Center for Advancing Translational Sciences (NCATS).
